# According to the supplement of paper PMC6555819:
# Tests used:
# Assay in all cases: PBM binding z-score (relative to random genomic background probes); higher = stronger binding; sequences stand for … in GC…GCGATTGACAGCGTAGAATGAAGG
# [1] = tested on: RARb homodimer (NR concentration 270 nM)
# Procedure, shortened: (§1)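 Probes were double-stranded and carried 34-nt variable regions with direct-repeat seeds, single-nucleotide variants, half-site ablations and random human genomic background sequences, printed on custom Agilent 4×180K protein-binding microarrays. Arrays were incubated 1 h with ligand-free nuclear receptor dimers in PBS pH 7.4, 2% milk, 0.02% Triton X-100, 1 mM DTT, 0.2 mg/mL BSA and 0.4 mg/ml salmon testes DNA. Antibodies against each partner (one per run) detected binding, and scanned fluorescence was regression-normalized. Binding z-scores use the random background probes as reference.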
# [2] = tested on: RARg:RXRa (NR concentration 270 nM, RXRa partner concentration 90 nM)
# Procedure, shortened: as §1
# [3] = tested on: RARg homodimer (NR concentration 270 nM)
# Procedure, shortened: as §1
# [4] = tested on: RXRa DBDmut IVT, anti-RXR (DBD mutation: RXRa K156A/R161A, NR concentration 90 nM)
# Procedure, shortened: as §1
# [5] = tested on: RXRa homodimer (NR concentration 180 nM)
# Procedure, shortened: as §1
# [6] = tested on: THRa:RXRa (NR concentration 90 nM, RXRa partner concentration 90 nM)
# Procedure, shortened: as §1
# [7] = tested on: THRa homodimer (NR concentration 90 nM)
# Procedure, shortened: as §1
# [8] = tested on: VDR:RXRa (NR concentration 270 nM, RXRa partner concentration 90 nM)
# Procedure, shortened: as §1
# [9] = tested on: VDR homodimer (NR concentration 270 nM)
# Procedure, shortened: as §1
sequence,measurement,setting,value
CCTATTAGTTGACCATAAGGGAAACCGAAGCTCG,PBM binding z-score,[1],0.512
same,PBM binding z-score,[2],0.264
same,PBM binding z-score,[3],0.552
same,PBM binding z-score,[4],0.71
same,PBM binding z-score,[5],0.398
same,PBM binding z-score,[6],0.545
same,PBM binding z-score,[7],0.494
same,PBM binding z-score,[8],0.226
same,PBM binding z-score,[9],0.692
AGAACGAGGGCAATTAGTTGATAGCACGGGTGGC,PBM binding z-score,[1],1.14
same,PBM binding z-score,[2],1.37
same,PBM binding z-score,[3],1.89
same,PBM binding z-score,[4],2.01
same,PBM binding z-score,[5],0.935
same,PBM binding z-score,[6],0.962
same,PBM binding z-score,[7],-0.172
same,PBM binding z-score,[8],1.13
same,PBM binding z-score,[9],1.41
CGTCCAAGGTCCAGGTCAGTGAAAGAGACTCGAA,PBM binding z-score,[1],2.38
same,PBM binding z-score,[2],1.4
same,PBM binding z-score,[3],1.92
same,PBM binding z-score,[4],0.467
same,PBM binding z-score,[5],0.732
same,PBM binding z-score,[6],2.22
same,PBM binding z-score,[7],1.67
same,PBM binding z-score,[8],0.373
same,PBM binding z-score,[9],0.482
GCTCGGAGGACAAGGTAAGAGCTTTGTCCGTAGA,PBM binding z-score,[1],-0.035
same,PBM binding z-score,[2],-0.119
same,PBM binding z-score,[3],0.491
same,PBM binding z-score,[4],-0.345
same,PBM binding z-score,[5],-0.527
same,PBM binding z-score,[6],0.97
same,PBM binding z-score,[7],-0.444
same,PBM binding z-score,[8],-0.675
same,PBM binding z-score,[9],-0.59
AGTCAAAGTTCTCTAGGTAACGTAAGATTCAGCT,PBM binding z-score,[1],0.137
same,PBM binding z-score,[2],0.139
same,PBM binding z-score,[3],0.523
same,PBM binding z-score,[4],0.597
same,PBM binding z-score,[5],0.0862
same,PBM binding z-score,[6],0.903
same,PBM binding z-score,[7],0.459
same,PBM binding z-score,[8],-0.0211
same,PBM binding z-score,[9],0.273
CCTTACGGGTCACTGACAGGTTCTAGCATTTGGA,PBM binding z-score,[1],3.15
same,PBM binding z-score,[2],4.85
same,PBM binding z-score,[3],4.15
same,PBM binding z-score,[4],1.95
same,PBM binding z-score,[5],4.61
same,PBM binding z-score,[6],2.45
same,PBM binding z-score,[7],0.145
same,PBM binding z-score,[8],3.36
same,PBM binding z-score,[9],1.03
CCTTACGCGTCACTCCAGGTTATAGCATCGGAGT,PBM binding z-score,[1],0.704
same,PBM binding z-score,[2],0.409
same,PBM binding z-score,[3],0.416
same,PBM binding z-score,[4],0.6
same,PBM binding z-score,[5],0.294
same,PBM binding z-score,[6],2.62
same,PBM binding z-score,[7],1.07
same,PBM binding z-score,[8],0.361
same,PBM binding z-score,[9],0.782
GTACCAAGGTGAATAGGCCGTTGATGAGTAGGCG,PBM binding z-score,[1],0.865
same,PBM binding z-score,[2],0.98
same,PBM binding z-score,[3],0.694
same,PBM binding z-score,[4],-0.306
same,PBM binding z-score,[5],0.633
same,PBM binding z-score,[6],1.16
same,PBM binding z-score,[7],0.224
same,PBM binding z-score,[8],-0.0408
same,PBM binding z-score,[9],-0.141
CCGACTGGGGCAAAAGGTTACCATAAGCCAGCCC,PBM binding z-score,[1],3.28
same,PBM binding z-score,[2],3.72
same,PBM binding z-score,[3],2.32
same,PBM binding z-score,[4],0.0121
same,PBM binding z-score,[5],2.71
same,PBM binding z-score,[6],1.44
same,PBM binding z-score,[7],-0.187
same,PBM binding z-score,[8],1.08
same,PBM binding z-score,[9],-0.455
TCTATTTGTTGATTAGGGCAACCGAAACAGCGGA,PBM binding z-score,[1],0.77
same,PBM binding z-score,[2],0.864
same,PBM binding z-score,[3],0.859
same,PBM binding z-score,[4],1.28
same,PBM binding z-score,[5],0.492
same,PBM binding z-score,[6],0.89
same,PBM binding z-score,[7],0.561
same,PBM binding z-score,[8],0.823
same,PBM binding z-score,[9],0.505
TTACCAACGTGAGCTGAGGTCGTTGATCCAACTC,PBM binding z-score,[1],0.839
same,PBM binding z-score,[2],0.0093
same,PBM binding z-score,[3],-0.366
same,PBM binding z-score,[4],0.168
same,PBM binding z-score,[5],0.547
same,PBM binding z-score,[6],2.48
same,PBM binding z-score,[7],1.5
same,PBM binding z-score,[8],1.21
same,PBM binding z-score,[9],2.12
CCTTACGGGTCACTGACTGGTTATAGCATTTGGA,PBM binding z-score,[1],3.06
same,PBM binding z-score,[2],5.04
same,PBM binding z-score,[3],4.61
same,PBM binding z-score,[4],1.84
same,PBM binding z-score,[5],4.93
same,PBM binding z-score,[6],2.52
same,PBM binding z-score,[7],0.498
same,PBM binding z-score,[8],3.11
same,PBM binding z-score,[9],1.03
ACTATTAGTTGAGACGAGGGCAACTGATAGGTTG,PBM binding z-score,[1],1.19
same,PBM binding z-score,[2],0.865
same,PBM binding z-score,[3],0.97
same,PBM binding z-score,[4],0.568
same,PBM binding z-score,[5],0.797
same,PBM binding z-score,[6],2.41
same,PBM binding z-score,[7],0.298
same,PBM binding z-score,[8],0.583
same,PBM binding z-score,[9],0.702
ACTATGAGTTGAGACGAGGGCAACCGATAGGTTG,PBM binding z-score,[1],1.27
same,PBM binding z-score,[2],1.15
same,PBM binding z-score,[3],1.14
same,PBM binding z-score,[4],0.701
same,PBM binding z-score,[5],0.821
same,PBM binding z-score,[6],3.63
same,PBM binding z-score,[7],0.024
same,PBM binding z-score,[8],1.9
same,PBM binding z-score,[9],0.979
TAGCCTAGGTCATTGGCCAGTATACCACGCGAAC,PBM binding z-score,[1],2.76
same,PBM binding z-score,[2],3.66
same,PBM binding z-score,[3],3.92
same,PBM binding z-score,[4],1.68
same,PBM binding z-score,[5],3.22
same,PBM binding z-score,[6],2.66
same,PBM binding z-score,[7],0.992
same,PBM binding z-score,[8],2.18
same,PBM binding z-score,[9],1.26
CCTAGGTGGTCAAGGTCACACACGCTATAGGTAC,PBM binding z-score,[1],4.16
same,PBM binding z-score,[2],4.81
same,PBM binding z-score,[3],4.61
same,PBM binding z-score,[4],1.79
same,PBM binding z-score,[5],4.66
same,PBM binding z-score,[6],4.09
same,PBM binding z-score,[7],4.01
same,PBM binding z-score,[8],4.76
same,PBM binding z-score,[9],3.06
ATCTCCAGGTAAAGTTCAGTGAAAGATCGATAGA,PBM binding z-score,[1],2.77
same,PBM binding z-score,[2],2.26
same,PBM binding z-score,[3],2.51
same,PBM binding z-score,[4],1.38
same,PBM binding z-score,[5],1.52
same,PBM binding z-score,[6],1.73
same,PBM binding z-score,[7],0.709
same,PBM binding z-score,[8],1.83
same,PBM binding z-score,[9],1.92
CTCGAAAGGTCGTGCTCAGGTGATTATACCAAAC,PBM binding z-score,[1],2.98
same,PBM binding z-score,[2],4.97
same,PBM binding z-score,[3],4.05
same,PBM binding z-score,[4],2.27
same,PBM binding z-score,[5],4.89
same,PBM binding z-score,[6],3.89
same,PBM binding z-score,[7],1.39
same,PBM binding z-score,[8],3.58
same,PBM binding z-score,[9],1.25
TCATATAGGTAATACAGGTTAAAGTCGGCATCTA,PBM binding z-score,[1],0.936
same,PBM binding z-score,[2],0.979
same,PBM binding z-score,[3],0.696
same,PBM binding z-score,[4],2.04
same,PBM binding z-score,[5],1.63
same,PBM binding z-score,[6],1.35
same,PBM binding z-score,[7],0.204
same,PBM binding z-score,[8],1.88
same,PBM binding z-score,[9],0.629
CGAACGAGGGCATGAGTTGCTAGCAAATGCCGAT,PBM binding z-score,[1],0.64
same,PBM binding z-score,[2],1.05
same,PBM binding z-score,[3],1.42
same,PBM binding z-score,[4],2.17
same,PBM binding z-score,[5],0.709
same,PBM binding z-score,[6],1.11
same,PBM binding z-score,[7],-0.232
same,PBM binding z-score,[8],0.671
same,PBM binding z-score,[9],1.05
AGATGTAGGTTAGCTGGGGTCATTCAGACTAGGC,PBM binding z-score,[1],3.53
same,PBM binding z-score,[2],3.96
same,PBM binding z-score,[3],2.72
same,PBM binding z-score,[4],1.78
same,PBM binding z-score,[5],5.24
same,PBM binding z-score,[6],5.05
same,PBM binding z-score,[7],3.03
same,PBM binding z-score,[8],5.98
same,PBM binding z-score,[9],4.8
CGAACTAGGTCAGAACAGGACTGTGAAGGATGAT,PBM binding z-score,[1],1.6
same,PBM binding z-score,[2],2.33
same,PBM binding z-score,[3],2.99
same,PBM binding z-score,[4],0.646
same,PBM binding z-score,[5],1.19
same,PBM binding z-score,[6],1.97
same,PBM binding z-score,[7],-0.0804
same,PBM binding z-score,[8],0.0454
same,PBM binding z-score,[9],-0.341
TCATATAGATAAACAGGTGAAAGTCCGTAAGTTA,PBM binding z-score,[1],0.615
same,PBM binding z-score,[2],0.467
same,PBM binding z-score,[3],0.388
same,PBM binding z-score,[4],1.94
same,PBM binding z-score,[5],1.33
same,PBM binding z-score,[6],0.561
same,PBM binding z-score,[7],0.191
same,PBM binding z-score,[8],1.18
same,PBM binding z-score,[9],0.676
ATCGAAAGGTCGTCAGGTGAGTATACAGAAAGGC,PBM binding z-score,[1],2.67
same,PBM binding z-score,[2],4.34
same,PBM binding z-score,[3],3.83
same,PBM binding z-score,[4],2.04
same,PBM binding z-score,[5],4.71
same,PBM binding z-score,[6],3
same,PBM binding z-score,[7],1.33
same,PBM binding z-score,[8],3.72
same,PBM binding z-score,[9],1.8
GGAACGAGGGCATTCGAGATGATAGCATGGCGAT,PBM binding z-score,[1],0.609
same,PBM binding z-score,[2],1.13
same,PBM binding z-score,[3],1.65
same,PBM binding z-score,[4],3.05
same,PBM binding z-score,[5],1.02
same,PBM binding z-score,[6],1.44
same,PBM binding z-score,[7],-0.487
same,PBM binding z-score,[8],1.45
same,PBM binding z-score,[9],2.01
GCTGCCAGGTCAACTGATGGTCAGCTAAAGCTCG,PBM binding z-score,[1],3.58
same,PBM binding z-score,[2],5.49
same,PBM binding z-score,[3],5.38
same,PBM binding z-score,[4],1.94
same,PBM binding z-score,[5],3.81
same,PBM binding z-score,[6],3.68
same,PBM binding z-score,[7],2.18
same,PBM binding z-score,[8],2.62
same,PBM binding z-score,[9],0.679
